Hits are enriched below; roughly 4.1% of the tested compounds scored in any of these assays.
AmpC inh no detg: qHTS Inhibitors of AmpC Beta-Lactamase (assay without detergent). P00811. AmpC nitrocefin hydrolysis, absorbance 480 nm, 0.0001% Triton. Potency, µM (top dose mostly 57.1 µM), without a hit: top-dose activity change, negative = inhibition, usual class: inhibitors. 330,000 tested, 0.52% active. AID 485341, 2010;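 note: plate controls were no compound for no effect and no enzyme for full effect; nearly all actives have a fitted effect of over 20% in size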
Target sequence (P00811 whole entry, looked up): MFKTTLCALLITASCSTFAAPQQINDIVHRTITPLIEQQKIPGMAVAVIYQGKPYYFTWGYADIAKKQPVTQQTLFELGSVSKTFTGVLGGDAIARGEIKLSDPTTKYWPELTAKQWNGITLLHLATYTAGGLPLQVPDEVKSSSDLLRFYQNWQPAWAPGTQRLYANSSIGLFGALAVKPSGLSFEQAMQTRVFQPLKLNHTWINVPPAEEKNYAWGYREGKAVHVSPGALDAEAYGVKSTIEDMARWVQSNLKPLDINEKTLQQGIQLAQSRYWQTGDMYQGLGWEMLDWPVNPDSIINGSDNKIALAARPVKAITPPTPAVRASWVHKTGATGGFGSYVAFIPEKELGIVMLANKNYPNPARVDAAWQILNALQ
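AmpC (5.3 nM in the dispensed reagent) in 20 mM phosphate pH 7.0 with 0.01% (detergent screen) or 0.0001% Triton X-100 was preincubated with compounds for 15 min at room temperature. Nitrocefin was then added from an 800 uM solution, and hydrolysis was followed at 480 nm.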
Sm TGR block: qHTS Assay for the Inhibitors of Schistosoma Mansoni Peroxiredoxins; purified TGR, DTNB reduction, TNB absorbance 405 nm; Potency, µM (top dose mostly 114 µM), for the others: at the top dose activity change, negative = inhibition, usual class: inhibitors; 360,000 tested, 3% active; note: nearly all actives have a fitted effect of over 60% in size
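TGR 20 nM + NADPH 100 uM (dispensed conc.), cpd preinc 15 min RT; start with NADPH (500 uM addition) then DTNB (15 mM addition). Kinetic TNB absorbance, 405 nm filter. Four-parameter Hill fit across titration.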
AMA1 RON2 block: qHTS for Inhibitors of AMA1-RON; Towards Development of Antimalarial Drug Lead: Primary Screen | 360,000 tested, 0.2% active | AID 720542, 2013 | Potency, µM (titrated, usually from 58.2 µM), inactives show top-dose activity change, negative = inhibition, usual class: inhibitors | AlphaScreen AMA1-biotinylated RON2 peptide binding;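 note: 0% = vehicle wells and -100% = peptide control; nearly all actives have a fitted effect of over 45% in size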
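AMA1 (3D7) with his tag at 25 nM final met compounds first, then biotinylated RON2 peptide at 25 nM; detection used donor plus acceptor beads, 10 µg/mL apiece, read by AlphaScreen after 30 min at room temperature.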
FMDV antiviral: High Throughput Screening for Foot and Mouth Disease Virus Antivirals; FMDV antiviral cell-based qHTS; AID 1159524, 2015; Potency, µM (series often up to 57.9 µM), for the others: at the top dose activity change, negative = inhibition, usual class: inhibitors; 410,000 tested, 1.2% active; calls by dose curve; tested in HEK293T cells; note: read-out not given here; nearly all actives have a fitted effect of over 45% in size
AmpC inh detg: qHTS Inhibitors of AmpC Beta-Lactamase (assay with detergent); P00811; AmpC hydrolysis of nitrocefin, absorbance 480 nm, 0.01% Triton; Potency, µM (top dose mostly 114 µM), without a hit: at the highest dose activity change, negative = inhibition, actives largely listed as inhibitors; 370,000 tested, 0.041% active; AID 485294, 2010;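 note: 0% = no-compound wells and -100% = no-enzyme wells; nearly all actives have a fitted effect of over 25% in size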
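AmpC (5.3 nM in the dispensed reagent) in 20 mM phosphate pH 7.0 with 0.01% (detergent screen) or 0.0001% Triton X-100 was preincubated with compounds for 15 min at room temperature. Nitrocefin was then added from an 800 uM solution, and hydrolysis was followed at 480 nm.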
Starred values were filed as active, the others as inactive; ! = not active in a repeat; [ ] = remark or other dose. Unless noted, calls come from the whole dose curve; as a rule, active = well fitted curve in the direction sought with a large enough effect; inconclusive = small, poorly fitted or top-dose-only effect, or another doubt; inactive = no such curve, though single readings can be large; an effect the other way counts as inactive or inconclusive. Unless noted, % is set by controls: 0 for no effect and ±100 for the full control effect; potency is the fitted concentration of half-maximal effect.

Results for CCOC(=O)C1=C(C)Nc2ccccc2N=C1NC(=O)C(c1ccccc1)c1ccccc1 ?
AmpC inh no detg: 28.2µM*; Sm TGR block: 13.1%; AMA1 RON2 block: 22.0%; FMDV antiviral: -20.8%; AmpC inh detg: -4.1%

How did CCOc1ccc(N2C(=O)/C(=C\c3cccs3)C(=O)NC2=S)cc1 do in these assays?
AmpC inh no detg: -41.4%; Sm TGR block: 8.91µM*; AMA1 RON2 block: 43.4%; FMDV antiviral: -91.8%; AmpC inh detg: 3.3%

What do the screens show for `CC(=O)c1ccc(C(=O)NCc2nc(-c3ccccc3NC(=O)c3cc(C)oc3C)oc2C)cc1`?
FMDV antiviral: 10.0%

What do the screens show for `CCCCOc1ccccc1C(=O)N(Cc1cccc(F)c1)C1CCS(=O)(=O)C1` (stereo not drawn)?
Sm TGR block: 12.1%; FMDV antiviral: 0.0%; AmpC inh detg: 13.4%

What do the screens show for `CCOC(=O)c1c(-c2ccc(C)o2)csc1NC(=O)CSc1ncn[nH]1`?
AmpC inh no detg: -11.5%; Sm TGR block: 20µM*; AMA1 RON2 block: 11.3%; FMDV antiviral: -15.9%; AmpC inh detg: 2.4%

Results for Cc1ccc(C(=O)O)cc1NC(=S)NC(=O)Cc1ccccc1 ?
AmpC inh no detg: -14.9%; Sm TGR block: 0.0%; AMA1 RON2 block: 29.5%; FMDV antiviral: 3.6%; AmpC inh detg: 3.0%

Results for Cc1cccc(N2CCN(c3nc4ccc(C)cc4n4cnnc34)CC2C)c1 (stereo not drawn) ?
Sm TGR block: -7.1%; FMDV antiviral: -27.5%; AmpC inh detg: -1.7%

Results for CC1C(=O)N(Cc2cccc(F)c2)c2ccccc2N1C(=O)c1ccccc1 (stereo not drawn) ?
AmpC inh no detg: 13.5%; Sm TGR block: 7.6%; AMA1 RON2 block: -7.4%; FMDV antiviral: 17.8µM*; AmpC inh detg: -2.1%

What do the screens show for `Cc1ccc2c(c1)-c1onc(C(=O)N3CCN(c4cccc(C)c4C)CC3)c1CO2`?
Sm TGR block: 0.9%; FMDV antiviral: -17.8%; AmpC inh detg: 16.9%

How did O=C1CSC2(C(=O)N(Cc3c(F)cccc3Cl)c3ccccc32)N1c1ccc(F)c(F)c1 (stereo not drawn) do in these assays?
Sm TGR block: 1.2%; FMDV antiviral: inconclusive; AmpC inh detg: 5.5%

Results for CCOc1ccc(N2C(=O)C(Cl)=C(Nc3ccccc3O)C2=O)cc1 ?
AmpC inh no detg: -44.9%; Sm TGR block: 17.8µM*; AMA1 RON2 block: -1.0%; AmpC inh detg: 0.3%

What do the screens show for `O=C(Nc1cccc(S(=O)(=O)NC2=NCCC2)c1)c1ccc(F)cc1`?
AmpC inh no detg: -8.3%; AMA1 RON2 block: -3.4%; FMDV antiviral: -16.0%

Results for Cn1c(N)c(C(=O)CSc2nn(-c3ccccc3)c(=S)s2)c(=O)n(C)c1=O ?
AmpC inh no detg: -15.7%; Sm TGR block: -1.0%; AMA1 RON2 block: 9.6%; FMDV antiviral: 25.1µM*; AmpC inh detg: -15.6%

What do the screens show for `CCCCOc1ccc(-c2nnn(CC(=O)NCc3ccco3)n2)cc1`?
AmpC inh no detg: -7.8%; Sm TGR block: -5.9%; AMA1 RON2 block: -4.0%; AmpC inh detg: -11.2%

Results for C[c-]1[c-](C)[c-](C)[c-](C)[c-]1C.[Fe].c1cc2nccc(N3CCCC3)[c-]2c1 (stereo not drawn) ?
AmpC inh no detg: 8.7%; Sm TGR block: 3.16µM*!; AMA1 RON2 block: inconclusive; FMDV antiviral: 0.0%; AmpC inh detg: -6.9%

Results for CCOC(=O)c1cc(=O)n2nc(-c3ccccc3F)nc2s1 ?
AmpC inh no detg: -9.1%; Sm TGR block: 10µM*; AMA1 RON2 block: 2.1%; FMDV antiviral: -15.9%; AmpC inh detg: -1.8%

How did O=C(Nc1ccccc1Sc1ccccc1)C1CCCO1 (stereo not drawn) do in these assays?
AmpC inh no detg: 0.6%; Sm TGR block: 44.7µM*; AMA1 RON2 block: 2.5%; AmpC inh detg: inconclusive

Results for O=C(Nc1ccc(Cl)cc1)c1ccc2oc(=O)n(Cc3ccccc3)c2c1 ?
Sm TGR block: 2.6%; FMDV antiviral: inconclusive; AmpC inh detg: 9.1%

What do the screens show for `CCC1Sc2ccc(S(=O)(=O)CCC(=O)NCc3ccc(C)o3)cc2NC1=O` (stereo not drawn)?
AmpC inh no detg: -15.8%; Sm TGR block: 28.2µM*; AMA1 RON2 block: 35.3%; FMDV antiviral: 2.5%; AmpC inh detg: 2.6%

Results for NCCNC(=O)c1ccc(Cl)cn1 ?
FMDV antiviral: -8.0%

Results for CCc1ccc(NC(=O)Cn2cnc3sc(C)c(S(=O)(=O)N4CCN(c5ccccc5OC)CC4)c3c2=O)cc1 ?
Sm TGR block: 4.2%; FMDV antiviral: inconclusive; AmpC inh detg: 8.8%

How did Cc1cc(-c2csc(NC(=O)c3ccc(S(=O)(=O)N(C)C)cc3)n2)c(C)n1-c1ccccc1 do in these assays?
AmpC inh no detg: -27.8%; Sm TGR block: -14.3%; AMA1 RON2 block: 16.0%; FMDV antiviral: 31.6µM*; AmpC inh detg: -5.9%

What do the screens show for `Cn1c(-n2cccc2)c(-c2c(-c3ccc(F)cc3)[nH]c3c2c(=O)n(C)c(=O)n3C)c(=O)n(C)c1=O`?
Sm TGR block: -1.0%; FMDV antiviral: -15.1%; AmpC inh detg: 2.0%

What do the screens show for `O=C(NCc1ccco1)c1ccc(Cn2c(SCc3ccccc3)nc3cccnc32)cc1`?
Sm TGR block: -0.9%; FMDV antiviral: 3.2%; AmpC inh detg: 16.7%

Results for COc1cc(/C=C/C(=O)O)cc(S(=O)(=O)N(C)CCO)c1OC ?
AmpC inh no detg: -6.8%; Sm TGR block: 13.0%; AMA1 RON2 block: -9.6%; FMDV antiviral: -5.3%; AmpC inh detg: 3.4%

Results for O=C1ON=C(c2ccc(Cl)c([N+](=O)[O-])c2)/C1=C/c1cccc([N+](=O)[O-])c1O ?
AmpC inh no detg: -7.6%; Sm TGR block: 8.9%; AMA1 RON2 block: -0.7%; FMDV antiviral: -15.8%; AmpC inh detg: -18.2%

How did Cc1cccc(CC(=O)N2CC(=O)Nc3ccc(C)cc3C2c2ccc(F)cc2)c1 (stereo not drawn) do in these assays?
Sm TGR block: 5.4%; FMDV antiviral: -16.3%; AmpC inh detg: 1.0%

Results for C#CC(=O)N(c1cccc(OC)c1)C(C(=O)NC1CCCC1)c1cccs1 (stereo not drawn) ?
AmpC inh no detg: 5.5%; Sm TGR block: 7.94µM*; AMA1 RON2 block: -3.7%; AmpC inh detg: -2.7%

What do the screens show for `COc1ccc(NC(=O)Nc2ccc(Cc3ccncc3)cc2)cc1OC`?
AmpC inh no detg: -32.8%; Sm TGR block: 9.2%; AMA1 RON2 block: -28.7%; FMDV antiviral: 22.4µM*; AmpC inh detg: 2.5%

Results for CCN1/C(=C\C(=S)Nc2ccccc2)Sc2ccccc21 ?
AmpC inh no detg: -38.4%; Sm TGR block: 4.0%[57.1 µM]; AMA1 RON2 block: 39.2%; FMDV antiviral: -4.6%; AmpC inh detg: 0.8%
